High-throughput results (PubChem BioAssay)
A selection: hits, their analogues and other compounds. The true share with any hit is near 21%.
Pf growth 96h: Primary qHTS for delayed death inhibitors of the malarial parasite plastid, 96 hour incubation | 6.9% of 320,000 active | P. falciparum luciferase reporter growth, 96 h | Potency, µM (titrated, usually from 28.7 µM), without a hit: top-dose activity change, negative = inhibition, most hits filed as inhibitors; further: potency means the concentration at half of the fitted maximal effect; on the % scale 0 is the no-effect control and ±100 the full control effect
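Plates of compound plus infected erythrocytes (2% hematocrit, 0.05% parasitemia final) incubate 96 hours, 37 C, 5% CO2. Detection reagent added; reduced luminescence from the parasites' luciferase reporter flags inhibition.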
Cycloheximide cs: Cycloheximide Counterscreen for Small Molecule Inhibitors of Shiga Toxin | cell reporter, cycloheximide protein synthesis inhibition counterscreen | max response, % | 12% of 300,000 active | AID 2314, 2010; in the data active means max response mostly above about 13%, no sharp cut-off; inactive means mostly below about 14%; further: read at 38.3 µM for the half of the compounds with a filed dose; 0% is about no effect
Pf growth 48h: Primary qHTS for delayed death inhibitors of the malarial parasite plastid, 48 hour incubation. P. falciparum luciferase growth in erythrocytes, 48 h. Potency, µM (highest dose often 28.7 µM), for the others: at the top dose activity change, negative = inhibition, actives largely listed as inhibitors. 5.9% of 310,000 active; further: potency means the concentration at half of the fitted maximal effect; on the % scale 0 is the no-effect control and ±100 the full control effect
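Growth was read as firefly luciferase luminescence after a 48 h, 37 C, 5% CO2 exposure of compounds to reporter-bearing P. falciparum cultures (0.1% parasitemia, 2% hematocrit final) in Albumax-supplemented RPMI 1640.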
Giardia FBPA inh: qHTS Assay for Inhibitors of Fructose-1,6-bisphosphate Aldolase from Giardia Lamblia | Potency, µM (highest dose often 59.6 µM), inactives show at the top dose activity, negative = inhibition, actives largely listed as inhibitors | purified Giardia FBPA | 0.71% of 290,000 active | AID 2451, 2010; further: potency means the concentration at half of the fitted maximal effect; on the % scale 0 is the no-effect control and ±100 the full control effect; nearly all actives have a fitted effect of over 55% in size
Target sequence (A8B2U2 whole entry, looked up): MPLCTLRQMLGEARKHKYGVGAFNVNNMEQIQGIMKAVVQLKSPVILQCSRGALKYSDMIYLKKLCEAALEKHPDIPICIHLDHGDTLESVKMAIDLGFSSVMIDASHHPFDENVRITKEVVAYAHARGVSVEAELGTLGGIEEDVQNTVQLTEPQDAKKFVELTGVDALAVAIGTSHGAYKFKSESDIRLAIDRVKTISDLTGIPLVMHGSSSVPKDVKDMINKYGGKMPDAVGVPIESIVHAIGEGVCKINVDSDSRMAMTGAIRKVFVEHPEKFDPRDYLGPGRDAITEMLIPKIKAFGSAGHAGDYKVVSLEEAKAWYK
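40 nM FBPA preincubated 10 min at RT with compound (up to 57.5 uM final), then substrate plus GAPDH/TPI/NAD/arsenate coupling and diaphorase/resazurin added. Fluorescence read after 20 min at RT, 525/598 nm.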
Shiga toxin inh: A qHTS for Small Molecule Inhibitors of Shiga Toxin. Vero cells, Shiga toxin protein synthesis inhibition reporter. inhibition, % at 38.7 µM. 9.2% of 290,000 active; in the data active means inhibition mostly above about 28%, no sharp cut-off; inactive means mostly below about 43%; further: 0% is about no effect
NS1 function inh: qHTS Assay for Inhibitors of Influenza NS1 Protein Function. AID 2326, 2010. Potency, µM (titrated, usually from 46.1 µM), for inactives: at the top dose activity, positive = more growth. 0.4% of 270,000 active; calls by dose curve; further: potency means the concentration at half of the fitted maximal effect; actives are rising curves; nearly all actives have a fitted effect of over 50% in size
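A cell-based growth assay was used: compounds that relieve NS1-induced slow growth of budding yeast raise OD600. Assay medium was yeast nitrogen base with ammonium sulphate and -URA supplement, pH 6.0, with 2% galactose.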
An asterisk follows results filed as active. Unless noted, the call rests on the fitted dose curve; in most records, active means well fitted curve in the direction sought with a large enough effect; inconclusive means small, poorly fitted or top-dose-only effect, or another doubt; inactive means no such curve, though single readings can be large; an effect the other way counts as inactive or inconclusive.

How did CCS(=O)(=O)Nc1ccc(C2=NN(C(=S)Nc3ccccc3)C(c3ccco3)C2)cc1 (stereo not given) do in these assays?
Pf growth 96h: inconclusive; Cycloheximide cs: 18*; Pf growth 48h: inconclusive; Giardia FBPA inh: -15%; Shiga toxin inh: 18; NS1 function inh: -3%

What do the screens show for `CCc1cccc2c(C(=O)COC(=O)c3ccccc3)c[nH]c12`?
Pf growth 96h: 175%; Cycloheximide cs: 21*; Pf growth 48h: 199%; Giardia FBPA inh: -1%; Shiga toxin inh: 76*; NS1 function inh: 1%

Results for O=C(Cn1cc2c(n1)CCCC2)Nc1cc(-c2cccc(Cl)c2)no1 ?
Pf growth 96h: 23%; Cycloheximide cs: 28*; Pf growth 48h: inconclusive; Giardia FBPA inh: -8%; Shiga toxin inh: 44*; NS1 function inh: -88%

Results for OC1(c2ccc(Cl)c(Cl)c2)C[n+]2ccccc2N1Cc1ccccc1 (stereo not given) ?
Pf growth 96h: inconclusive; Cycloheximide cs: -1; Pf growth 48h: 3.7µM*; Giardia FBPA inh: 1%; Shiga toxin inh: -16; NS1 function inh: -1%

What do the screens show for `O=C(NNC(=O)c1ccc(Cn2cccn2)o1)NC12CC3CC(CC(C3)C1)C2`?
Pf growth 96h: -24%; Cycloheximide cs: -2; Pf growth 48h: 2%; Shiga toxin inh: -5; NS1 function inh: -9%

How did O=C(NCCc1c[nH]c2ccccc12)/C(=C\c1cccnc1)NC(=O)c1ccccc1F do in these assays?
Pf growth 96h: -25%; Cycloheximide cs: 1; Pf growth 48h: inconclusive; Giardia FBPA inh: 1%; Shiga toxin inh: -8; NS1 function inh: 2%

What do the screens show for `CCOC(=O)c1ccc(NC(=O)C2(c3ccc(OC)cc3)CCCC2)cc1`?
Pf growth 96h: inconclusive; Cycloheximide cs: 8; Pf growth 48h: 5.9µM*; Giardia FBPA inh: -4%; Shiga toxin inh: 11; NS1 function inh: -3%

Results for Cc1cc(C)n(-c2ccc(C(=O)N3CCN(S(=O)(=O)c4ccc(C(C)C)cc4)CC3)cc2)n1 ?
Pf growth 96h: inconclusive; Pf growth 48h: 12µM*

What do the screens show for `CCOC(=O)N1CCN(C(=O)CS(=O)(=O)c2cn(Cc3ccc(F)cc3)c3ccccc23)CC1`?
Pf growth 96h: inconclusive; Cycloheximide cs: -5; Pf growth 48h: -10%; Giardia FBPA inh: -6%; Shiga toxin inh: -5; NS1 function inh: 3%

What do the screens show for `CCCC1(c2ccccc2)NC(=O)N(CC(=O)N(C)Cc2c(F)cccc2Cl)C1=O` (stereo not given)?
Pf growth 96h: -13%; Cycloheximide cs: -4; Pf growth 48h: -18%; Giardia FBPA inh: 10%; Shiga toxin inh: 3; NS1 function inh: -1%

Results for O=C(NNC(=S)Nc1ccccc1Cl)c1ccncc1 ?
Pf growth 96h: 72%; Cycloheximide cs: 15*; Pf growth 48h: 67%; Giardia FBPA inh: 7%; Shiga toxin inh: 80; NS1 function inh: 6%

Results for C=CCSc1ncccc1C(=O)NCCc1ccccc1 ?
Pf growth 96h: 7%; Cycloheximide cs: 7; Pf growth 48h: 29%; Giardia FBPA inh: -14%; Shiga toxin inh: 37; NS1 function inh: -6%

What do the screens show for `Cc1ccc(CN=C2NC(=O)C(CC(=O)NCCc3ccccc3)S2)cc1` (stereo not given)?
Pf growth 96h: inconclusive; Cycloheximide cs: -1; Pf growth 48h: -13%; Giardia FBPA inh: 5%; Shiga toxin inh: -13

What do the screens show for `FC(F)(F)c1cccc(Oc2nc(-c3ccccc3)nnc2C(F)(F)F)c1`?
Pf growth 96h: -9%; Cycloheximide cs: 7; Pf growth 48h: 14%; Giardia FBPA inh: 17%; Shiga toxin inh: 3; NS1 function inh: inconclusive

How did O=C1c2oc3ccccc3c(=O)c2C(c2cccc(Br)c2)N1Cc1ccco1 (stereo not given) do in these assays?
Pf growth 96h: 0.37µM*; Cycloheximide cs: 11; Pf growth 48h: 4%; Giardia FBPA inh: 2%; Shiga toxin inh: -5; NS1 function inh: -74%

What do the screens show for `Cc1nonc1OCC(C)(COc1nonc1C)NC(=O)c1ccc(Cl)cc1`?
Pf growth 96h: 4.7µM*; Cycloheximide cs: -3; Pf growth 48h: 8.3µM*; Giardia FBPA inh: -2%; Shiga toxin inh: 12; NS1 function inh: -1%

Results for Cc1cccc(/C=N\Nc2cn[nH]c(=O)c2Cl)c1 ?
Pf growth 96h: 25%; Cycloheximide cs: 16*; Pf growth 48h: 1%; Giardia FBPA inh: 1%; Shiga toxin inh: 36*; NS1 function inh: -6%

How did CCc1c(C)nc(SCC(=O)N2CCCCC2CC)[nH]c1=O (stereo not given) do in these assays?
Pf growth 96h: -3%; Cycloheximide cs: 3; Pf growth 48h: 2.1µM*; Giardia FBPA inh: 1%; Shiga toxin inh: -8; NS1 function inh: -4%
